Only some compounds are listed: those with a hit (about 2.4% of all), similar ones and a draw of the others.
APOBEC3A inh: inhibitors of human APOBEC3A DNA deaminase | 330,000 compounds, 0.41% hits | AID 493011 | P31941 | inhibition, % at 20 µM | recombinant A3A, FAM/TAMRA ssDNA deamination fluorescence;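 active = at least 40% inhibition at 20 µM here, with at most 30% in a related deaminase screen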;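 note: plate controls were A3A with DMSO for no effect and wells lacking A3A enzyme for full effect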
Target sequence (P31941 whole entry, looked up): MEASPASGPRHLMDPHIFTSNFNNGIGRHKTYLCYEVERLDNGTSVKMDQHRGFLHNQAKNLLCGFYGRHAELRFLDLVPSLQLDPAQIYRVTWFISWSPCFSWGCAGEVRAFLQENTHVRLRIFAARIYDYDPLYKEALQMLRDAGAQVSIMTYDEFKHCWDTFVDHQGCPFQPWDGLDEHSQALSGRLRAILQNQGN
ADAM17 inh: inhibitors of human ADAM17 | P78536 | recombinant ADAM17, EDANS/DABCYL FRET peptide cleavage | inhibition, % at 6.95 µM | 370,000 compounds, 0.83% hits;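 active = inhibition above the mean of compounds lying between control limits plus 3 SD, set per campaign, cut at about 8.5% in these data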;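 note: 0% = DMSO-only wells as the low control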
ADAM10 inh: ADAM10 inhibition, QFRET primary screen; inhibition, % at 7 µM; 370,000 compounds, 0.62% hits; O14672; recombinant ADAM10, EDANS/DABCYL FRET peptide cleavage, 3 h; AID 720582;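 active = inhibition above a per-campaign cutoff equal to the mean of compounds falling between control-based bounds plus 3 SD, cut at about 20% in these data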;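 note: 0% = DMSO wells while the 100% control is not disclosed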
NRP1-CendR mod: NRP-1/CendR interaction modulation; O14786; inhibition, % at 25 µM; 360,000 compounds, 0.85% hits; AID 602438; FAM-RPARPAR peptide binding to NRP-1, fluorescence polarization;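 active = inhibition or corrected inhibition above about 18%, plus a signal ratio from 0.5 to 1.5, limit read from the data, passing the limit was not always enough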
APOBEC3G inh: blocks human APOBEC3G single-stranded DNA deamination. Q9HC16. recombinant A3G, ssDNA deamination FAM/TAMRA fluorescence. inhibition, % at 20 µM. 330,000 compounds, 0.28% hits. AID 493012;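 active = inhibition of at least 40% at 20 µM, with no more than 30% in the related APOBEC3A deaminase screen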;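 note: plate controls were DMSO wells with A3G for no effect and wells lacking A3G enzyme for full effect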
Target sequence (Q9HC16 whole entry, looked up): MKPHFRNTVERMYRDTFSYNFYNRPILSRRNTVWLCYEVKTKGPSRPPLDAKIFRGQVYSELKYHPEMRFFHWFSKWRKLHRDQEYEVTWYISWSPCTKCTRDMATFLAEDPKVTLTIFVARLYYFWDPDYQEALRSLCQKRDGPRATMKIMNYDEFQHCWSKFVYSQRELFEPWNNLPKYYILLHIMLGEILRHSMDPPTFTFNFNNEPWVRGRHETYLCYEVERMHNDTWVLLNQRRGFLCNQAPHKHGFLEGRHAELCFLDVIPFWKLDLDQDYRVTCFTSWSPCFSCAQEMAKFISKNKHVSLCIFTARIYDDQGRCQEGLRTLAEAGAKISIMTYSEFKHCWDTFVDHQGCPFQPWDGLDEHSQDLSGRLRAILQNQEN
A3A conf: confirmation of human APOBEC3A DNA deaminase inhibitors; 1,400 compounds, 63% hits; inhibition, % at 20 µM; AID 493151; recombinant A3A, ssDNA deaminase UDG fluorescence assay; shares compounds with APOBEC3A inh;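 active = inhibition reaching a set limit, 80% of the first screen's cutoff, at 20 µM in any replicate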;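 note: plate controls were DMSO wells with A3A for no effect and wells lacking A3A enzyme for full effect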
UDG A3A counter: UDG inhibition in APOBEC3A counter-screen. shares compounds with APOBEC3A inh. 1,000 tested, under 10 active. UDG counterscreen, FAM/TAMRA uracil oligo fluorescence. inhibition, % at 20 µM; call rule not given here
An asterisk follows results filed as active.

CCN1CCN(c2ccc(S(=O)(=O)N3CCCCC3)cc2NC(=O)c2ccc(OC(F)F)cc2)CC1 was read as APOBEC3A inh 47*, ADAM17 inh 1, ADAM10 inh 5, NRP1-CendR mod -4, APOBEC3G inh 5, A3A conf 54* and UDG A3A counter 2.
`COc1cc(C2Nc3cccc4cccc(c34)N2)ccc1O` gave APOBEC3A inh -3, ADAM17 inh -3, ADAM10 inh 6, NRP1-CendR mod 4 and APOBEC3G inh 6.
Screening O=C(Nc1ccccc1C(=O)O)c1cncc(Br)c1 returned APOBEC3A inh 58*, ADAM17 inh -2, ADAM10 inh -2, NRP1-CendR mod -7, APOBEC3G inh 18 and A3A conf 7.
`COc1ccc(CNC(=O)O[C@H]2CC[C@@]34CCCN3C(=O)CCC[C@H]4[C@H]2C)cc1OC` gave ADAM17 inh -5 and ADAM10 inh -6.
COc1ccc(OCc2cc(C(=O)O)c(C)o2)cc1 was read as APOBEC3A inh 53*, APOBEC3G inh 8 and A3A conf 34*.
Screening Cc1cc(C(=O)NN=Cc2cccc(O)c2)n[nH]1 returned ADAM17 inh 1 and ADAM10 inh -3.
CC1(C)Oc2ccc3ccc(=O)oc3c2-c2cnoc21 was read as APOBEC3A inh 51*, ADAM17 inh -41, ADAM10 inh -161, NRP1-CendR mod -30, APOBEC3G inh 22, A3A conf 72* and UDG A3A counter -2.
Screening O=C(O)COc1ccc(/C=N/NC(=O)C2CCCN2S(=O)(=O)c2ccc(Cl)cc2)cc1 (stereo not given) returned APOBEC3A inh 51*, ADAM17 inh -1, ADAM10 inh 9, NRP1-CendR mod -4, APOBEC3G inh 4 and A3A conf 13.
COn1c(-c2ccc(C)cc2)nc2ncccc21 was read as APOBEC3A inh -2, ADAM17 inh -13, ADAM10 inh -19, NRP1-CendR mod -31 and APOBEC3G inh -9.
CC1(C)Oc2ccc3ccc(=O)oc3c2/C(=C/N)C1=O was read as APOBEC3A inh -5, ADAM17 inh -1, ADAM10 inh -3, NRP1-CendR mod 1 and APOBEC3G inh -5.
CC(C)COC(=O)NCCOC(=O)Nc1cccc(Cl)c1 was read as APOBEC3A inh -4, ADAM17 inh 4, ADAM10 inh 5, NRP1-CendR mod -2 and APOBEC3G inh -3.
`Cc1nn(-c2ccccc2)c2sc(C(=O)n3cccn3)cc12` gave APOBEC3A inh 2, ADAM17 inh -5, ADAM10 inh -12, NRP1-CendR mod -10 and APOBEC3G inh -2.
Screening Cc1ccccc1NC(=O)COC(=O)CCc1ccccc1 returned APOBEC3A inh 1, ADAM17 inh 1, ADAM10 inh 6, NRP1-CendR mod -10 and APOBEC3G inh -5.
`COc1cc(-c2n[nH]c(=S)n2/N=C/c2cccn2C)cc(OC)c1OC` gave APOBEC3A inh -4, ADAM17 inh -5, ADAM10 inh -7, NRP1-CendR mod 13 and APOBEC3G inh 35.
S=C(Nc1ccc(Cl)c(Cl)c1)Nc1nnc(-c2ccncc2)s1 was read as ADAM17 inh -35 and ADAM10 inh -104.
C[N+](C)(C)CCN1C(=O)CSC1=O was read as APOBEC3A inh 55*, ADAM17 inh -4, ADAM10 inh -4, NRP1-CendR mod -13, APOBEC3G inh 16, A3A conf 48* and UDG A3A counter 6.
Screening CSc1ccc(S(=O)(=O)N2CCC(C(=O)NCC3CCCO3)CC2)cc1 (stereo not given) returned APOBEC3A inh 63*, ADAM17 inh -1, ADAM10 inh 3, NRP1-CendR mod 2, APOBEC3G inh 11, A3A conf 56* and UDG A3A counter 2.
For CC(C)c1ccc(NC(=O)N2CCc3ccccc3C2)cc1 the results were APOBEC3A inh -5, ADAM17 inh 1, ADAM10 inh 8, NRP1-CendR mod 12 and APOBEC3G inh -3.
For CC(=O)Nc1ccc(NC(=O)C(C)OC(=O)c2cccc(S(=O)(=O)N3CCCC3)c2)cc1 (stereo not given) the results were APOBEC3A inh 42*, ADAM17 inh 1, ADAM10 inh -2, NRP1-CendR mod -3, APOBEC3G inh 16 and A3A conf 6.
`O=C1c2cccc3cc([N+](=O)[O-])cc(c23)C(=O)N1CCN1CCCC1` gave APOBEC3A inh 41*, ADAM17 inh -1, ADAM10 inh 3, NRP1-CendR mod 30*, APOBEC3G inh 29 and A3A conf 26.
`Cc1ccc2c(c1)C1CN(C)CCC1N2CC(=O)N(C)c1ccccc1` (stereo not given) gave APOBEC3A inh 51*, ADAM17 inh 0, ADAM10 inh 4, NRP1-CendR mod 0, APOBEC3G inh 19, A3A conf 50* and UDG A3A counter -2.
`COC(=O)c1ccccc1NC(=O)c1cc[n+](C)cc1` gave APOBEC3A inh 77*, ADAM17 inh 0, ADAM10 inh 4, NRP1-CendR mod -4, APOBEC3G inh 19, A3A conf 57* and UDG A3A counter -2.
`COC(=O)C1=C(C)N(Cc2ccccc2)C(=NCc2cccc(C(F)(F)F)c2)N[C@H]1c1cccc(F)c1` gave APOBEC3A inh -2, ADAM17 inh 0, ADAM10 inh 2, NRP1-CendR mod -2 and APOBEC3G inh -3.
For CCOC(=O)Cn1c(C)[n+](C)c2cc(Cl)c(Cl)cc21 the results were APOBEC3A inh 87*, ADAM17 inh 1, ADAM10 inh 8, NRP1-CendR mod -8, APOBEC3G inh 24, A3A conf 81* and UDG A3A counter 2.
Screening O=S1(=O)c2ccc(N3CCN(Cc4ccccc4F)CC3)cc2Oc2ccccc2CN1Cc1cn(Cc2cccc(C(F)(F)F)c2)nn1 returned ADAM17 inh 1 and ADAM10 inh 2.

Bioassay records from PubChem BioAssay.
